From PubChem BioAssay
This is one part of a sample in which hits are shown more often than they occur.
nsP2pro inh = CHIKV nsP2 protease inhibition, primary qHTS | FRET peptide cleavage, nsP2pro, fluorescence 1 h | AID 1964107 | Potency, µM (titrated, usually from 24.9 µM), hits mostly inhibitors | hit rate 1.1% among 31,000 | Q8JUX6; note: nearly all actives have a fitted effect of over 60% in size
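Recombinant nsP2pro (150 nM) was preincubated with compound 15 min at room temperature in 10 mM Tris-HCl pH 8.0, 0.01% Tween 20. Peptide 2 FRET substrate (2.5 uM) was then added and fluorescence read after 1 h. Seven-point series, up to 25 uM.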
nsP2 cell sec = inhibits CHIKV nsP2 protease in cells; Potency, µM (highest dose often 51.1 µM), actives largely listed as inhibitors; AID 1964100; shares compounds with nsP2pro inh; hit rate 10% among 450; cell-based CHIKV nsP2 protease reporter assay; note: nearly all actives have a fitted effect of over 70% in size
CHIKV NSP2 FL = full-length CHIKV NSP2 protease inhibition, selectivity | shares compounds with nsP2pro inh | Full-length CHIKV NSP2 protease enzymatic counterscreen | Potency, µM (top dose mostly 50.7 µM), hits mostly inhibitors | hit rate 39% among 410; note: nearly all actives have a fitted effect of over 65% in size
Furin counter = selectivity counter-screen for CHIKV nsP2 protease inhibitors: human furin; shares compounds with nsP2pro inh; Recombinant human furin enzymatic counterscreen, fluorogenic substrate; Potency, µM (top dose mostly 50.6 µM), actives largely listed as inhibitors; hit rate 6% among 410; AID 1964102
nsP2 NS23 pep = nsP2pro inhibition on native NS2/3 peptide substrate; Potency, µM (highest dose often 51 µM), most hits filed as inhibitors; Purified CHIKV nsP2 protease, endogenous NS2/3 peptide cleavage; hit rate 34% among 410; shares compounds with nsP2pro inh; AID 1964103; note: nearly all actives have a fitted effect of over 55% in size
Papain counter = inhibits papain in a CHIKV nsP2 protease selectivity counterscreen; purified papain protease activity, enzymatic inhibition; Potency, µM (doses to about 51 µM), actives largely listed as inhibitors; AID 1964104; shares compounds with nsP2pro inh; hit rate 5% among 410
Target sequence (P00784 whole entry, looked up): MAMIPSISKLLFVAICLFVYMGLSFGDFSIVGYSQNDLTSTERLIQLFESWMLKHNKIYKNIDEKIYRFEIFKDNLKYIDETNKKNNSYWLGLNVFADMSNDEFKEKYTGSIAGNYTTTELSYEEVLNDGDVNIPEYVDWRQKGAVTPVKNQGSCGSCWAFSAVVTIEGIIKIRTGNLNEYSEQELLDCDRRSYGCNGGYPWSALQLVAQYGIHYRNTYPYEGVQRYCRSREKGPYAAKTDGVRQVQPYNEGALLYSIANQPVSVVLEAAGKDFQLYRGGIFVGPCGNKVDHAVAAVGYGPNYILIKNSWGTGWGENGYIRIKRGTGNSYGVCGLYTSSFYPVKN
nsP2pro confirm = CHIKV nsP2 protease inhibition, confirmatory qHTS; shares compounds with nsP2pro inh; CHIKV nsP2 protease enzymatic activity, qHTS; Potency, µM (doses to about 25.5 µM), actives largely listed as inhibitors; hit rate 43% among 410; AID 1964105; note: nearly all actives have a fitted effect of over 75% in size
HCV NS3 4A cs = selectivity counter-screen for CHIKV nsP2 protease inhibitors: HCV NS3/4A | shares compounds with nsP2pro inh | HCV NS3/4A protease biochemical counterscreen | Potency, µM (doses to about 50.9 µM), actives largely listed as inhibitors | hit rate 20% among 410; note: nearly all actives have a fitted effect of over 55% in size
Large screens that a line does not name were inactive (follow-up assays come after a bar, where shown); ! = a repeat was not active. Calls come from the whole dose curve.

COc1ccc(CNC(=O)c2nc(S(=O)(=O)Cc3ccccc3)ncc2Cl)cc1	nsP2pro inh 6.31µM! | nsP2 cell sec 3.66µM! | CHIKV NSP2 FL 16.3µM | Furin counter inactive | nsP2 NS23 pep 8.19µM | Papain counter inactive | nsP2pro confirm 5.65µM | HCV NS3 4A cs inconclusive
CN1CCc2nc(C(=O)N[C@@H]3C[C@@H](C(=O)N(C)C)CC[C@@H]3NC(=O)C(=O)Nc3ccc(Cl)cn3)sc2C1	nsP2pro inh inconclusive | nsP2 cell sec inactive | CHIKV NSP2 FL inactive | Furin counter inactive | nsP2 NS23 pep inactive | Papain counter inactive | nsP2pro confirm inactive | HCV NS3 4A cs inactive
Cc1cccc(S(=O)(=O)Nc2cccn3nc(C4CCC4)nc23)c1	none
COC(=O)C1=C(C)NC(C)=C(C(=O)OCCc2ccc(N3CCN(C(c4ccccc4)c4ccccc4)CC3)cc2)C1c1cccc([N+](=O)[O-])c1 (centres undefined)	none
CC(C)COC(=O)c1ccc(N)cc1	none
O=C(NCc1cccs1)c1ccc(Cn2c(SCc3ccc(F)cc3)nc3cccnc32)cc1	none
C#C[C@]1(O)CC[C@@H]2[C@@H]3CCC4=CCCC[C@@H]4[C@H]3C(=C)C[C@@]21CC	none
CCOc1ccc(-c2noc(CNC(=O)c3cc(-c4ccco4)[nH]n3)n2)cn1	nsP2pro inh 0.79µM | nsP2 cell sec inconclusive | CHIKV NSP2 FL 8.2µM | Furin counter inactive | nsP2 NS23 pep inactive | Papain counter inactive | nsP2pro confirm inconclusive | HCV NS3 4A cs inactive
N#Cc1ccc(-c2ccc(CNc3ccc(N4CCC(C#N)CC4)cc3)o2)cc1	nsP2pro inh 10µM | nsP2 cell sec inconclusive | CHIKV NSP2 FL inconclusive | Furin counter inactive | nsP2 NS23 pep inconclusive | Papain counter inactive | nsP2pro confirm inconclusive | HCV NS3 4A cs 2.59µM
CC(C)c1ccc(S(=O)(=O)c2cnc(SCC(=O)Nc3ccc4c(c3)OCCO4)[nH]c2=O)cc1	nsP2pro inh 4µM | nsP2 cell sec inconclusive | CHIKV NSP2 FL inactive | Furin counter inactive | nsP2 NS23 pep inactive | Papain counter inconclusive | nsP2pro confirm inactive | HCV NS3 4A cs inactive
Cc1cc(-c2noc(CNC(=O)c3cc(-c4ccco4)[nH]n3)n2)no1	nsP2pro inh 5µM | nsP2 cell sec inconclusive | CHIKV NSP2 FL inactive | Furin counter inactive | nsP2 NS23 pep inactive | Papain counter inactive | nsP2pro confirm inactive | HCV NS3 4A cs 10µM
O=C(Nc1ccc2ccccc2c1)Nc1nnc(-c2ccncc2)s1	none
O=C(Nc1ncc(SCCN2CCCC2)s1)C1(c2ccc(S(=O)(=O)C3CC3)cc2)CC1C1CCCCC1 (centres undefined)	none
O=C(Nc1nc2c(s1)CCCCCC2)Nc1ccc(F)cc1F	none
CCC(CN)CC(C)CNCC(O)CNCC(CC)CC(CC)CN (centres undefined)	none
Cc1cc(C)nc(NC(=S)N2CCN(c3ccc(Cl)nn3)CC2)c1	none
Cn1cc(Cl)c(C2N=C(Nc3nc4ccccc4o3)NC3=C2C(=O)CCC3)n1 (centres undefined)	none
C=C1C(=O)O[C@@H]2[C@H]1CC(=O)[C@H](C)[C@@](O)(C(=O)/C=C/C)[C@H]2OC(=O)C(C)CC (some centres undefined)	nsP2pro inh inconclusive | nsP2 cell sec inconclusive | CHIKV NSP2 FL inconclusive | Furin counter inactive | nsP2 NS23 pep 12.7µM | Papain counter inactive | nsP2pro confirm inconclusive | HCV NS3 4A cs inactive
Cc1sc(NC(=O)Cc2ccc3c(c2)OCO3)nc1-c1ccc2c(c1)CCN2C(=O)C1CCCCC1	none
Cc1cc(C)nc(NC(=S)N2CCN(c3nc(C)cnc3C)CC2)c1	none
Cc1csc(CNc2ncnc3ccc(-c4ccc(C(=O)O)o4)cc23)n1	none
O=C(c1cc(-c2ccc(Cl)cc2)on1)N(Cc1ccc(F)cc1)Cc1ccco1	none
COCCn1c(C)cnc1CC1CCN(C(=O)c2c[nH]c3ccccc23)CC1	none
Cc1c(-c2cnccn2)ssc1=S	nsP2pro inh 5µM! | nsP2 cell sec inconclusive | CHIKV NSP2 FL 13µM | Furin counter inactive | nsP2 NS23 pep 9.2µM | Papain counter inactive | nsP2pro confirm 4µM | HCV NS3 4A cs inactive
Cc1nn(C)c(C)c1CCC(=O)NCCc1ncc(C)n1C1CCCCC1	none
Cc1nc(-c2cn(C3CCCN(C(=O)C(C)Oc4ccccc4)C3)nn2)no1 (centres undefined)	none
CC[C@H](C)C(=O)O[C@H]1C[C@@H](C)C=C2C=C[C@H](C)[C@H](CC[C@@H]3C[C@@H](O)CC(=O)O3)[C@H]21	none
O=[S+]([O-])(Nc1ccccc1)c1ccc(NCc2cccc(C(F)(F)F)c2F)cc1	none
COc1ccc2[nH]cc(CCNC(=O)Nc3ccc(F)cc3)c2c1	none
COCCCNC(=O)c1cnn(-c2ccc(F)cc2F)c1C1CCNCC1	none | nsP2 cell sec inactive | CHIKV NSP2 FL 16µM | Furin counter inactive | nsP2 NS23 pep inconclusive | Papain counter inactive | nsP2pro confirm inconclusive | HCV NS3 4A cs inconclusive
COc1cc(NS(=O)(=O)c2cccc([N+](=O)[O-])c2)c2ncccc2c1	none
C=CCC/C=C/C#CCCCCCCCC[C@H]1C(=O)O[C@H](C)[C@@H]1O	nsP2pro inh inconclusive | nsP2 cell sec inconclusive | CHIKV NSP2 FL inconclusive | Furin counter inactive | nsP2 NS23 pep inactive | Papain counter inconclusive | nsP2pro confirm inconclusive | HCV NS3 4A cs inactive
Cc1ccc(NCCN(C)CCNc2ccnc3cc(Cl)ccc23)c2c(=O)c3ccccc3sc12	none
COc1ccc(C(=O)N2CCCN(c3nnc4ccc(Cl)cn34)CC2)cn1	none
CNC(=O)c1cc(C2CC2)nc2onc(C3CCN(C(=O)C4CCCCC4)CC3)c12	none
OCCN1CCN(CCCN2c3ccccc3Sc3ccc(C(F)(F)F)cc32)CC1	none
Cc1cccc(CSc2nc3cccnc3n2Cc2ccc(C(=O)NCc3ccco3)cc2)c1	none
N#Cc1nc(-c2cccc3ccccc23)oc1NC1COC1	none
CCc1nc2c(NS(=O)(=O)c3cccnc3)cccn2n1	none
Cc1ccc(-c2ccc(=O)n(CC(=O)N(C)C(C)c3ccco3)n2)cc1 (centres undefined)	none
COc1ccc(S(=O)(=O)N2C[C@@H]3C[C@H](C2)c2ccc(NS(=O)(=O)c4cccc(F)c4)c(=O)n2C3)cc1	none
COc1ccc(-c2ccc(NS(=O)(=O)c3ccccc3)cc2)nn1	none
c1nc(NCC2CCCCC2)c2cc(-c3ccc4c(c3)OCO4)ccc2n1	none
COc1cc(N2CCC(N3CCN(C)CC3)CC2)ccc1Nc1ncc(Cl)c(-c2c[nH]c3ccccc23)n1	none
